# Measurements from the supplement of paper PMC9694430.
# Structures can show the parent of a compound that is named as a salt.
# Test system: T1, LOC_OS04G38480-cb003
# T1 sequence (whole entry): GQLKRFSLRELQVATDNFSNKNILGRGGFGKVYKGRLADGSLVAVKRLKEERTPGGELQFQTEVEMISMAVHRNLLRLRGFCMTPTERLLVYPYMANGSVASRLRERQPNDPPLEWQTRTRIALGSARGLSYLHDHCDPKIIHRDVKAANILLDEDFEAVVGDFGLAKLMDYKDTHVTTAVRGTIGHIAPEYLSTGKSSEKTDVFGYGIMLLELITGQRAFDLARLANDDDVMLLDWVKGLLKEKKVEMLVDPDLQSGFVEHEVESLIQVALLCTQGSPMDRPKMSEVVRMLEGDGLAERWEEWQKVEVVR
# Assay: thermal shift delta Tm vs DMSO control; higher = stronger stabilization (binding)
# Settings: 12.5 µM; protein concentration 2 µM
# Summary of the method: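 The melting temperature shift given here is a triplicate mean, measured against protein that received only DMSO. Melting temperatures came from Boltzmann fits of differential scanning fluorimetry data on E. coli-expressed, purified rice kinase domain constructs. Each 19.5 μl well contained 2 μM kinase, 100 mM potassium phosphate pH 7.5, 150 mM NaCl, 10% glycerol, 5 × SYPRO Orange and compound in DMSO. Plates were scanned from 25°C to 95°C at 0.05°C/s.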
row,Structure (SMILES),thermal shift delta Tm
1,CC(C)(C)c1cnc(CSc2cnc(NC(=O)C3CCNCC3)s2)o1,0.55 °C
2,CN(C)C/C=C/C(=O)Nc1cc2c(Nc3ccc(F)c(Cl)c3)ncnc2cc1O[C@H]1CCOC1 [Afatinib (BIBW2992) Dimaleate],2.08 °C
3,O=C1c2c(O)cc(O)cc2OC(c2ccc(O)c(O)c2)C1O (centres undefined) [Taxifolin (Dihydroquercetin)],0.17 °C
4,CCN(CC)CCNC(=O)c1c(C)[nH]c(/C=C2\C(=O)Nc3ccc(F)cc32)c1C [Sunitinib Malate],2.16 °C
5,COc1cc(Nc2ncc(F)c(Nc3ccc4c(n3)N(COP(=O)(O)O)C(=O)C(C)(C)O4)n2)cc(OC)c1OC [Fostamatinib (R788)],4.1 °C
6,CC(C)(C)c1nc(-c2ccc(NC(=O)Nc3cccc(C(F)(F)F)c3)c3ccccc23)c2c(N)nccn12 [kira6],1.58 °C
7,CNC(=O)c1cc(Oc2ccc(NC(=O)Nc3ccc(Cl)c(C(F)(F)F)c3)cc2)ccn1 [Sorafenib Tosylate],2.2 °C
8,CC(=O)Nc1nc(C)c(-c2ccc(Cl)c(S(=O)(=O)NCCO)c2)s1,0.78 °C
9,CCc1nc(-c2cccc(C)c2)c(-c2ccnc(NC(=O)c3ccccc3)c2)s1,0.74 °C
10,C[C@@]1(C(=O)Nc2ccc(F)nc2)CCCN1c1nc(Nc2cc(C3CC3)n[nH]2)c2cccn2n1,1.6 °C
11,COc1ccc(Cl)cc1NC(=O)Nc1cc(C)nc2ccccc12,0.32 °C
12,C=CC(=O)Nc1cccc(Nc2nc(Nc3ccc(OCCOC)cc3)ncc2F)c1,3.75 °C
13,CC(C)c1c2cc(-c3ccnc(NC4CCC(NC5CCOCC5)CC4)n3)ccc2nn1C (centres undefined),0.69 °C
14,C[C@H]1CNC(=O)c2cnn3ccc(nc23)N[C@H](C)c2cc(F)ccc2O1,3.37 °C
15,Cn1cc(-c2ccc3c(c2)CCN3C(=O)Cc2cccc(C(F)(F)F)c2)c2c(N)ncnc21,1.08 °C
16,Cn1c(=O)c(F)c(Nc2ccc(I)cc2F)c2c(=O)n(C[C@@H](O)CO)cnc21,0.83 °C
17,CNC(=O)c1cccc(-c2ccc3c(N4CCOC[C@@H]4C)nc(N4CCOC[C@@H]4C)nc3n2)c1 [Vistusertib (AZD2014)],0.96 °C

row,Structure (SMILES),thermal shift delta Tm
1,Cc1nc(Nc2cnn(C3CCNCC3)c2)nc2c1N(C)C(=O)c1cc3ccccc3cc1N2C,1.64 °C
2,COc1cc2/c(=N/c3ccc(Br)cc3F)nc[nH]c2cc1OCC1CCN(C)CC1 [Vandetanib (ZD6474)],3.76 °C
3,CCn1c(C(=O)N(C2CC2)C2CC2)cc2c3c(ncn3C)c(Nc3cc(C)n(C)n3)nc21,1.2 °C
4,OCCn1cc(-c2cnc3nnn(Cc4ccc5ncccc5c4)c3n2)cn1,-0.51 °C
5,N#CC[C@H](C1CCCC1)n1cc(-c2ncnc3[nH]ccc23)cn1,1.14 °C
6,CCn1nc(C2CCN(C(=O)CCO)CC2)nc1-c1cnc(N)c(-c2nnc(C(C)(C)C)o2)n1,2.09 °C
7,CC(C)(C)c1cc(NC(=O)Nc2ccc(Oc3ccnc4[nH]c(=O)cnc34)cc2F)n(-c2ccccc2)n1,2.2 °C
8,CO[C@H]1CC[C@H](N2C(=O)CNc3ncc(-c4ccc(C(C)(C)O)nc4)nc32)CC1,1.62 °C
9,CC[C@@H]1C(=O)N(C)c2cnc(Nc3ccc(C(=O)N[C@H]4CC[C@H](N5CCN(CC6CC6)CC5)CC4)cc3OC)nc2N1C(C)C [Volasertib (BI 6727)],0.84 °C
10,COc1ccc2c(c1)[C@]1(C[C@H]1c1ccc3c(/C=C/c4ccc(CN5C[C@@H](C)O[C@@H](C)C5)cc4)n[nH]c3c1)C(=O)N2,4.28 °C
11,O=C(Nc1nc2cccc(-c3ccc(CN4CCS(=O)(=O)CC4)cc3)n2n1)C1CC1 [Filgotinib (GLPG0634)],1.66 °C
12,CCn1c(-c2nonc2N)nc2c(C#CC(C)(C)O)ncc(OC[C@H]3CCCNC3)c21,0.66 °C
13,Cc1cnc(Nc2ccc(OCCN3CCCC3)cc2)nc1Nc1cccc(S(=O)(=O)NC(C)(C)C)c1,1.88 °C
14,Cc1cc(Nc2cc(N3CCN(C)CC3)nc(/C=C/c3ccccc3)n2)n[nH]1 [ENMD-2076 L-(+)-Tartaric acid],2.07 °C
15,CC#CC(=O)N1CC[C@@H](n2c(=O)n(-c3ccc(Oc4ccccc4)cc3)c3c(N)ncnc32)C1 [ONO-4059 (GS-4059) hydrochloride],0.62 °C
16,CCN1CCN(Cc2ccc(Nc3ncc(F)c(-c4cc(F)c5nc(C)n(C(C)C)c5c4)n3)nc2)CC1,1.91 °C
17,CN(C)C[C@@H]1CCn2cc(c3ccccc32)C2=C(C(=O)NC2=O)c2cn(c3ccccc23)CCO1,2.42 °C
